This is a sample that favours compounds with a hit; in the whole collection about 19% have one here.
HT1080 IDH1KD tx = kills HT-1080 cells with IDH1 knockdown. 360,000 tested, 2% active. AID 686971. HT-1080 IDH1 knockdown viability, ATP luminescence, 48 h. Potency, µM (titrated, usually from 46.1 µM), for inactives: at the highest dose activity, negative = toxicity, hits mostly cytotoxic;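 note: potency is the fitted concentration of half-maximal effect; 0% = DMSO wells and -100% = cell-free medium wells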
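Assay cells: HT-1080 with IDH1 knockdown, 750 per well, RPMI/5% FBS. Exposure: 48 h at 37 °C following 2 h pre-incubation. Read: CellTiter-Glo luminescence; fitted concentration-response, curve class assigned.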
HT1080-NT tox = kills 2HG-producing HT-1080-NT fibrosarcoma cells; HT-1080-NT fibrosarcoma viability, CellTiter-Glo ATP luminescence, 48 h; Potency, µM (highest dose often 46.1 µM), without a hit: top-dose activity, negative = less viability, hits mostly cytotoxic; 360,000 tested, 1.6% active; AID 686970;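 note: NT is the 2HG producing partner of a matched IDH1 knockdown line; potency is the fitted concentration of half-maximal effect; 0% = DMSO-treated cells and -100% = media-only wells without cells; nearly all actives have a fitted effect of over 55% in size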
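HT-1080-NT fibrosarcoma cells (2HG-overproducing), 750 cells/well in RPMI with 5% FBS, dosed after 2 h and incubated 48 h at 37C. CellTiter-Glo luminescence normalized to DMSO and no-cell wells; concentration-response curves fitted and classed.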
ELG1 repair inh = ELG1-dependent DNA repair inhibition | HEK293T ELG1-luciferase reporter, luminescence, 16 h; DNA damage induced by 5-fluorouridine | Potency, µM (top dose mostly 46.1 µM), without a hit: at the highest dose activity change, negative = inhibition, most hits filed as inhibitors | 330,000 tested, 2.3% active; note: potency is the fitted concentration of half-maximal effect; nearly all actives have a fitted effect of over 55% in size
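5-Fluorouridine DNA damage + compound/DMSO, 2,000 cells/well, 16 h, 37 °C/5% CO2. ONE-Glo, 30 min RT, luminescence. Readout = decrease in reporter signal.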
DT40 TDP1 CPT = growth inhibition of DT40 Tdp1-/-;hTDP1 cells with camptothecin (screen for TDP1 inhibitors) | chicken DT40 Tdp1-/-;hTDP1 cells + 20 nM CPT, ATP luminescence, 48 h | Potency, µM (highest dose often 46.2 µM), for inactives: at the top dose activity change, negative = growth inhibition, most hits filed as inhibitors | 420,000 tested, 12% active | AID 686979; note: potency is the fitted concentration of half-maximal effect; nearly all actives have a fitted effect of over 55% in size
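Chicken DT40 Tdp1-/- cells complemented with human TDP1, 400 cells/well, exposed to compounds plus 20 nM camptothecin for at least 48 h at 37 C; viability read as ATP content by CellTiter-Glo luminescence.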
TDP1 cell noCPT = qHTS for Inhibitors of human tyrosyl-DNA phosphodiesterase 1 (TDP1): qHTS in cells in absence of CPT. DT40 Tdp1-/- hTDP1 cells, no CPT, ATP luminescence, 48 h. 420,000 tested, 15% active. Potency, µM (series often up to 46.2 µM), for the others: at the highest dose activity change, negative = growth inhibition, most hits filed as inhibitors. AID 686978, 2013; note: potency is the fitted concentration of half-maximal effect; nearly all actives have a fitted effect of over 55% in size
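Growth of hTDP1-complemented DT40 Tdp1-knockout cells is measured by ATP luminescence after at least 48 hr compound exposure at 37 °C, with DMSO substituting for the 20 nM CPT used in the parallel screen.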
IL1B secr inh = blocks inflammasome-driven IL-1 beta release | 360,000 tested, 4.7% active | activity change, % at 57.5 µM | AID 743279 | THP-1 LPS/ATP IL-1B secretion, AlphaLISA, 16 h; stronger effect = lower value; in the data active = activity change below about -50%; inconclusive = mostly about -30% to -49%
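THP-1 cells pretreated 1 hr with compounds (up to 57.5 uM final), then stimulated with LPS (250 ng/mL final) plus ATP (1.25 mM final); secreted IL-1B measured by AlphaLISA after 16 hr, decreased signal indicating inhibition.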
* = called active by the depositor; ? = inconclusive; . = no result given; [ ] = another dose, or the depositor's remark. Unless noted, calls come from the whole dose curve; as a rule, active = well fitted curve in the direction sought with a large enough effect; inconclusive = small, poorly fitted or top-dose-only effect, or another doubt; inactive = no such curve, though single readings can be large; an effect the other way counts as inactive or inconclusive. Unless noted, % is set by controls: 0 for no effect and ±100 for the full control effect.

SMILES | HT1080 IDH1KD tx | HT1080-NT tox | ELG1 repair inh | DT40 TDP1 CPT | TDP1 cell noCPT | IL1B secr inh
CCn1c(NC(=O)c2ccc(C)cc2)c2ccccc2nc1=O | 21% | 2% | 12% | -6% | -20% | ?
CC(C)c1nc(NCCO)c2nnn(Cc3ccccc3)c2n1 | -8% | -6% | 1% | -15% | -2% | 21
C[C@H]1CN=C(N(C)C)N1CC1CCCCC1 | 9% | 12% | 4% | -6% | ? | 22
O=C(NCc1ccc(F)cc1)N1[C@H]2CC[C@@H]1C=C(c1ccc(F)cc1OCc1ccccc1)C2 | 7% | -1% | . | ? | 7.3µM* | 8
CC(=O)N1CCc2cc(S(=O)(=O)CCC(=O)Nc3ccc(Cl)cc3F)ccc21 | 2% | 1% | 11% | -21% | -3% | -7
CCN(CC)c1ccc(S(=O)(=O)N2CCOCC2)cc1NC(=O)CNCc1cccc(Cl)c1 | -15% | 3%[9.24 µM] | . | 18µM* | 15µM* | -6
Cn1cccc1C(=O)C(=O)Nc1ccccc1C(F)(F)F | 30% | ? | ? | -23% | -19% | -14
O=C(c1cc(-c2ccc(Br)cc2)n[nH]1)N1CCN(S(=O)(=O)c2ccc(Br)s2)CC1 | . | . | . | 21µM* | 23µM* | .
COc1ccc(NS(=O)(=O)c2cccc(C(=O)N3CCCCCC3)c2)cc1 | -2% | -1% | -9% | -20% | -20% | -2
Cc1ccc2nc(-c3ccc(Br)cc3)cc(C(=O)NCC3CCCO3)c2c1 (stereo not given) | 10% | 12% | . | 15µM* | 15µM* | -16
CCOc1ncccc1C(=O)Nc1ccc2nc(C)sc2c1 | -27% | ? | 58% | ? | 18µM* | -5
N#C/C(=C1\C(=O)Nc2c(Cl)cc(Cl)cc21)c1nnc2n1CCCCC2 | 3% | 22% | 0% | ? | -13% | ?
Cc1cc(C)c2cc(CN(Cc3cccnc3)C(=O)c3ccc(F)cc3)c(Cl)nc2c1 | ? | ? | ? | 18µM* | 15µM* | ?
O=C(CCCSc1nnc(SCCCC(=O)c2ccc(F)cc2)s1)c1ccc(F)cc1 | -9% | -13% | ? | 18µM* | ? | -81*
C=CC[n+]1c(-c2ccc(OC)cc2)csc1NNC(=O)Nc1ccccc1 | ? | ? | 0% | 7.3µM* | 5.2µM* | -25
c1ccc(CC[n+]2ccncc2)cc1 | . | . | . | -17% | -92% | .
CCOc1ccccc1Nc1cc2n(c(=O)n1)CCc1cc(OC)c(OC)cc1-2 | -12% | -13% | -18% | ? | 15µM* | -21
Nc1ccc2nc(-c3ccc(Cl)cc3)[nH]c2c1 | 21µM* | 23µM* | ? | 2.9µM* | 4.6µM* | -18
CC1CN(C(=O)N2CCC(C(=O)NCCCc3ccccc3)CC2)c2cc(Cl)ccc2O1 (stereo not given) | . | . | . | 18µM* | 13µM* | .
OC(CNCc1cccnc1)COc1ccc2ccccc2c1 (stereo not given) | -15% | -22% | -19% | -3% | -1% | -22
N#C/C(=C(/O)c1ccccc1F)c1nc2cc(C(F)(F)F)ccc2s1 | -8% | -7% | -3% | ? | ? | -9
CCCCCCCCCCCCCCCCN | . | . | . | 7% | -11% | .
O=C1NC[C@@H](CCCCN2CCN(CCc3ccc(O)cc3)C(=O)C2=O)N(CCc2ccc(O)cc2)C1=O | 25% | 25% | . | -1% | -14% | 25
OCC1(Cc2cccc(Cl)c2)CCCN(Cc2sc(N3CCCC3)nc2Cl)C1 (stereo not given) | -9% | -5% | -18% | 21µM* | 18µM* | 8
CC(=NNC(=S)N1CCN(c2ccccn2)CC1)c1nccs1 | ? | -19% | . | 0.015µM* | 0.016µM* | 0
O=C(NCc1ccccc1F)Nc1ccc([N+](=O)[O-])cc1 | -4% | -10% | -21% | ? | 26µM* | -15
O=C(Nc1ccc(CN2CCOCC2)cc1)c1ccc(N2CCCC2)c([N+](=O)[O-])c1 | 1% | 1% | -15% | ? | ? | -72*
NC(=O)c1ccc(NC(=O)COC(=O)c2ccc(Br)c(S(=O)(=O)N3CCOCC3)c2)cc1 | 1% | -6% | . | -9% | -1% | -60*
